# Laboratory results: publication PMC7862700, “An all-to-all approach to the identification of sequence-specific readers for epigenetic DNA modifications on cytosine”
# Experiments:
# Assay in all cases: DAPPL (digital affinity profiling via proximity ligation, sequencing); 10 mM Tris-HCl pH 7.5, 50 mM NaCl, 1 mM DTT, 4% glycerol, room temperature, 30 min; GST-TFs on glutathione beads, 16-mer random dsDNA library, 0.1% formaldehyde crosslink after washing; high values mean tight binding
# Settings in all cases: protein: recombinant; tags: N-terminal GST; dsDNA, one strand shown
# [1] = biological target: T1, FLI1 (Homo sapiens, UniProt Q01543 1-452)
# T1 sequence: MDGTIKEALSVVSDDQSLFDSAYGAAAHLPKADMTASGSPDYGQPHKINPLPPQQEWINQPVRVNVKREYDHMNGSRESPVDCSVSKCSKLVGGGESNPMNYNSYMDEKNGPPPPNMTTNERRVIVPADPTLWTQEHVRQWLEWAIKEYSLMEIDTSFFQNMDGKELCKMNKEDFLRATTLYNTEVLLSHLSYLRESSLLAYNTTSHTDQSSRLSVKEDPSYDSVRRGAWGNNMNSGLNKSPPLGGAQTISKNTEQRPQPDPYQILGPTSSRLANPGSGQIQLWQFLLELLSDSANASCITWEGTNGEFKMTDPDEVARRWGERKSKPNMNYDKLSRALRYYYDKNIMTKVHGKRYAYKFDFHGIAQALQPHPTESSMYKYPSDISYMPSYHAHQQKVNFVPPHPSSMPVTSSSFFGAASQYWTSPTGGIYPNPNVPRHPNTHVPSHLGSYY
# In short: (§1)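 The binding signal reported is, for every hexamer, its read frequency for a factor over its read frequency for the tag-only sample. Reads came from pools of yeast-expressed, GST-fused human transcription factors on glutathione beads, barcoded with DNA and mixed with that sample, which were incubated with 200 nmole of a random double-stranded 16-mer DNA library in Tris/NaCl/DTT/glycerol buffer at room temperature for 30 min. After washing, the pools were crosslinked with 0.1% formaldehyde, proximity-ligated with BsaI/T4 ligase for 1 h at 37 °C, PCR-amplified and sequenced on an Illumina NextSeq500.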
# [2] = biological target: T2, ELK1 (Homo sapiens, UniProt P19419 1-428)
# T2 sequence: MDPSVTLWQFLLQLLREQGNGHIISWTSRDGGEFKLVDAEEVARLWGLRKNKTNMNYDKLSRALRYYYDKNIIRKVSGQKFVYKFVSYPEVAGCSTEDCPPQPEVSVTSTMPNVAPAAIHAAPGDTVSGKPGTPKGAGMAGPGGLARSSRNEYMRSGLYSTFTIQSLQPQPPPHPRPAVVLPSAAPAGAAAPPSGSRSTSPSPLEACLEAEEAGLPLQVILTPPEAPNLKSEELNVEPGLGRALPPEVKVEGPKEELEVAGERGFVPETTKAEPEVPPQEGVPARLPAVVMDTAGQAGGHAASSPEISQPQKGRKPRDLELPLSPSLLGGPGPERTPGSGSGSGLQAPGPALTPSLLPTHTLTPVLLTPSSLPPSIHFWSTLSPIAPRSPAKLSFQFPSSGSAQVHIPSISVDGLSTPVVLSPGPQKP
# In short: as §1
# [3] = biological target: T3, GABPA (Homo sapiens, UniProt Q06546 1-454)
# T3 sequence: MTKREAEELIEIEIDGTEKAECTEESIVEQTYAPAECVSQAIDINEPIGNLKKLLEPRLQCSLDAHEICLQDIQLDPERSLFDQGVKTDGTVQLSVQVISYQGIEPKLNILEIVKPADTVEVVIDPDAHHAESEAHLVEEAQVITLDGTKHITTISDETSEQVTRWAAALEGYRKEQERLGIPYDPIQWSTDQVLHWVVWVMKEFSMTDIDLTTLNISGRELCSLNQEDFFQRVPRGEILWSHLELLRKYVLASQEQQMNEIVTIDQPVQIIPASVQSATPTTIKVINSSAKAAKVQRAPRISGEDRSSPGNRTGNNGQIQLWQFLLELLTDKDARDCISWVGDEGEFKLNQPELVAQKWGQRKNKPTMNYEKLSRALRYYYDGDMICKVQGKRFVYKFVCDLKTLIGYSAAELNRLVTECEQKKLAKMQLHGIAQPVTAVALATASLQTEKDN
# In short: as §1
# [4] = biological target: T4, ERG (Homo sapiens, UniProt P11308 1-479)
# T4 sequence: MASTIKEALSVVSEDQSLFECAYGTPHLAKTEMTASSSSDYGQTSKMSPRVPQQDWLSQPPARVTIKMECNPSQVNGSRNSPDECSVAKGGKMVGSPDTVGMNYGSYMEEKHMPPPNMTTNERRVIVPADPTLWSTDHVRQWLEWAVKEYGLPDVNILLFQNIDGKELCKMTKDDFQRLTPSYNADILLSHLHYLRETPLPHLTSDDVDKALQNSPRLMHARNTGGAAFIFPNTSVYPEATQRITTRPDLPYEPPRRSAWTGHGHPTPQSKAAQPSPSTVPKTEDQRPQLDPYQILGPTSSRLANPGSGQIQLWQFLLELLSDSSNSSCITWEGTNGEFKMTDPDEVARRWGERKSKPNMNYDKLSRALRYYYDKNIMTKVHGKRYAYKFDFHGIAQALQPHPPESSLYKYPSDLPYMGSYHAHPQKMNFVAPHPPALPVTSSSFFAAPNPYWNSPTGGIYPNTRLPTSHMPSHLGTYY
# In short: as §1
# [5] = biological target: ELF1 (Homo sapiens, UniProt P32519 1-619)
# ELF1, sequence (P32519 whole entry): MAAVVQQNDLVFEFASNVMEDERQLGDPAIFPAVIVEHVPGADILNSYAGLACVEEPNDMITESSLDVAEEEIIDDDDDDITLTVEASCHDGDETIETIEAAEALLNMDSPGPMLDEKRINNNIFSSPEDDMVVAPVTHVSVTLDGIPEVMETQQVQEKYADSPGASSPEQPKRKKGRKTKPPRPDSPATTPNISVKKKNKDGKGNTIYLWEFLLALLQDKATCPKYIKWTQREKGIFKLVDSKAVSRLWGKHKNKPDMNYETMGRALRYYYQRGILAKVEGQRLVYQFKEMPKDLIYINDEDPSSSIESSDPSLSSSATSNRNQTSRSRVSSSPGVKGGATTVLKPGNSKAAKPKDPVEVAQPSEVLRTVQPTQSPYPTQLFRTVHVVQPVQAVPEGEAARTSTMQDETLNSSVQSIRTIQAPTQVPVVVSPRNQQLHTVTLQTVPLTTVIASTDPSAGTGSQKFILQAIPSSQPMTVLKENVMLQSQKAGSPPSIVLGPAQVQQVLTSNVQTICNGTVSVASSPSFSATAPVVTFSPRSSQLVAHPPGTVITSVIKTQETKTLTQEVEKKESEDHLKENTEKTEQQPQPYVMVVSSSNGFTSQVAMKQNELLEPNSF
# In short: as §1
# [6] = biological target: T5, EHF (Homo sapiens, UniProt Q9NZC4 1-300)
# T5 sequence: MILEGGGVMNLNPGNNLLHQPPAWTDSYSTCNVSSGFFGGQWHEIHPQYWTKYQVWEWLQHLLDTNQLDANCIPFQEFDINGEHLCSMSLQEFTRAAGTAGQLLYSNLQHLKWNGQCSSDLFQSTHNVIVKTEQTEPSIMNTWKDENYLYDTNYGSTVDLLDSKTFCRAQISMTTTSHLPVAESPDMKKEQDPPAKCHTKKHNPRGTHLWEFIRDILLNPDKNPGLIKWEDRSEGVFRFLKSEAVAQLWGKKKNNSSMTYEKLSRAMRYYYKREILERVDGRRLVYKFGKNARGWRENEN
# In short: as §1
# [7] = biological target: SPI1 (Homo sapiens, UniProt P17947 1-270)
# In short: as §1
# [8] = biological target: SPIB (Homo sapiens, UniProt Q01892 1-262)
# SPIB, sequence (Q01892 whole entry): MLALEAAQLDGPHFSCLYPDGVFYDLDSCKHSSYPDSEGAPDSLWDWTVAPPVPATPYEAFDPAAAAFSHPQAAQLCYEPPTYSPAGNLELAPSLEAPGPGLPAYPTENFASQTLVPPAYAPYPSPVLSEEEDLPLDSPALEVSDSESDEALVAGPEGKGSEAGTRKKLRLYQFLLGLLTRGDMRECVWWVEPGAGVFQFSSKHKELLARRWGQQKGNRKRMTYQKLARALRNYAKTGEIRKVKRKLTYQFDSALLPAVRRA
# In short: as §1
# [9] = biological target: T6, ELK3 (Homo sapiens, UniProt P41970 1-407)
# T6 sequence: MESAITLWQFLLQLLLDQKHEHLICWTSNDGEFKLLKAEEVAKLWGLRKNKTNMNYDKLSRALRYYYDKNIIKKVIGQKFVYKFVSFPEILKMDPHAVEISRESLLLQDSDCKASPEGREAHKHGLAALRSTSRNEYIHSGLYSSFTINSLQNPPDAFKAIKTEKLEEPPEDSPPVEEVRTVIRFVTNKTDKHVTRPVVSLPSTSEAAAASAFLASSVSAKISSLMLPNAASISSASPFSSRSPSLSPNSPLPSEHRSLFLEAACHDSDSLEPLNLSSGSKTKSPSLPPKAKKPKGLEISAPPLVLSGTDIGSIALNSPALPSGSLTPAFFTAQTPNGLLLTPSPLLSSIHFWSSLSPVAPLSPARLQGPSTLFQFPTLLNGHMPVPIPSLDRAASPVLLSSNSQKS
# In short: as §1
sequence,measurement,setting,value
CGTCCC,binding signal,[1],"1.3 fold enrichment (6-mer frequency, TF over GST control)"
same,binding signal,[2],"1.39 fold enrichment (6-mer frequency, TF over GST control)"
same,binding signal,[3],"1.42 fold enrichment (6-mer frequency, TF over GST control)"
same,binding signal,[4],"1.37 fold enrichment (6-mer frequency, TF over GST control)"
same,binding signal,[5],"1.36 fold enrichment (6-mer frequency, TF over GST control)"
same,binding signal,[6],"1.44 fold enrichment (6-mer frequency, TF over GST control)"
same,binding signal,[7],"1.23 fold enrichment (6-mer frequency, TF over GST control)"
same,binding signal,[8],"1.31 fold enrichment (6-mer frequency, TF over GST control)"
same,binding signal,[9],"1.57 fold enrichment (6-mer frequency, TF over GST control)"
